Among all 420,000 compounds or so, about 50,000 (12%) were called active. Entries that show only a call come without a potency. About 26% were inconclusive and are not listed. Calls follow the shape of the dose curve; as a rule, active = well fitted inhibition curve with a large enough effect; inconclusive = small, poorly fitted or top-dose-only effect; inactive = flat fitted curve, though single readings scatter. The full list was thinned out, with actives kept by preference.

The text below walks through data of PubChem BioAssay AID686979 (National Center for Advancing Translational Sciences (NCATS), 2013).
Potency is read from the fitted curve at half-maximal effect.

The nature of this assay: qHTS for Inhibitors of human tyrosyl-DNA phosphodiesterase 1 (TDP1): qHTS in cells in presence of CPT. Also: nearly all actives have a fitted effect of over 55% in size. Conditions: chicken DT40 Tdp1-/-;hTDP1 cells + 20 nM CPT, ATP luminescence, 48 h; series mostly up to 46.2 µM. The essentials:
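Cell growth measured by CellTiter-Glo luminescence after a minimum 48 h, 37 C compound exposure with 20 nM CPT in Tdp1-knockout DT40 cells stably expressing hTDP1, seeded 400/well; qHTS titration format.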
With `CC(C)(C)C(=O)Nc1ccc(-c2cn3cccnc3n2)cc1`, the Potency result is “inactive”.
For `COc1cc(C(=O)NC2CCN(C)CC2)ccc1Nc1ncc2c(n1)N(C1CCC(O)CC1)CCC(=O)N2C` (configuration not stated) the value was 16.4 µM (active).
For `Cc1ccc(Cn2c(SCC(=O)N/N=C/c3ccccc3OCC(=O)O)nc3ccccc32)cc1` the value was “inactive”; for `CN(C)C(=O)N1CCNCC1`, “inactive”; for `O=C(CN1CCN(C(=O)c2cccc(F)c2)CC1)Nc1ccccc1F`, “inactive”.
For `Cc1nc2nc[nH]n2c(=O)c1NC(=O)c1cccc(OCC(C)C)c1` the value was “inactive”.
`C=CCNC(=O)c1ccc(C)c(Br)c1`: the Potency result is “inactive”.
For `O=C(O)c1ccc2c(c1)N(Cc1ccc(F)cc1)C(=O)c1ccccc1S2=O` (configuration not stated) the value was 11.6 µM (active); for `c1ccc2cc(CCCc3cc4ccccc4cn3)ncc2c1`, “inactive”; for `CCc1nnc(NC(=O)C2CCN(C(=O)c3ccccc3C)CC2)s1`, “inactive”.
For `COc1ccc(CCNC(=O)c2ccccc2-c2ccccc2C(=O)O)cc1OC` the value was “inactive”.
Turning to `Cc1ccc(-c2noc(CC(c3ccccc3)c3ccccc3)n2)cc1`, the Potency result is “inactive”.
For `COc1ccc([C@H]2N[C@]3(CCCN(Cc4ccco4)C3=O)[C@H]3C(=O)N(C)C(=O)[C@@H]23)cc1` the value was “inactive”; for `COc1ccc(N(CC(=O)N2CCCCCC2)S(=O)(=O)c2ccccc2)cc1`, “inactive”.
With `O=C(Cc1ccccc1)NCc1ccc(F)cc1`, the Potency result is “inactive”.
Take `NC(=O)C1CCN(C(=O)c2ccc(C(F)(F)F)cc2)CC1`: the Potency result is “inactive”.
For `COc1ccccc1CNC(=O)CNC(=O)c1cn(-c2ccccc2OC)c(=O)c2ccccc12` the value was “inactive”; for `CCOC(=O)CSc1nc2c(c(=O)n(Cc3ccccc3Cl)c(=O)n2C)n1C`, “inactive”; for `CC(C)=CCCC1(C)C=Cc2c(ccc3c2[nH]c2cc(O)c(C)cc23)O1` (configuration not stated), 16.4 µM (active).
Consider `Cn1c(CC2Sc3ccccc3NC2=O)nnc1SCC(=O)c1ccc(Cl)cc1` (configuration not stated), for which the Potency result was “inactive”.
For `COc1ccc(C(=O)NC(C)Cn2nc(C)cc2C)cc1OC1CCN(C(C)=O)CC1` (configuration not stated) the value was “inactive”; for `Cc1cc(C)c(C)c(S(=O)(=O)N[C@@H](C)C(=O)OC(C)C(=O)NC(N)=O)c1C` (some centres not stated), “inactive”.
For `OC(COCc1ccco1)CN1CCN(c2ccccc2)CC1` (configuration not stated) the value was “inactive”.
For `CC1CC1C(=O)OCC(=O)Nc1cccc(F)c1` (configuration not stated) the value was “inactive”; for `Cc1ccc(S(=O)(=O)N(CCCN(C)C)Cc2ccc3c(c2)OCO3)cc1`, 16.4 µM (active).
Turning to `O=C1c2ccccc2C(=O)N1CCC(O)C[N+](=O)[O-]` (configuration not stated), the Potency result is “inactive”.
For `Cc1ccc(S(=O)(=O)N(C)C2(C)CCS(=O)(=O)C2)cc1` (configuration not stated) the value was “inactive”; for `O=C(NCC(=O)N1CCN(c2ncc(C(F)(F)F)cc2Cl)CC1)c1ccc(Br)o1`, 16.4 µM (active); for `N/C(=N/O)c1cccn1Cc1ccccc1[N+](=O)[O-]`, “inactive”.
For `Cc1ccc(/C=N/NC(=O)CSc2nc3ccccc3o2)cc1` the value was 18.4 µM (active); for `COc1cc(C2/C(=C(\O)c3ccc4c(c3)CC(C)O4)C(=O)C(=O)N2c2nnc(C)s2)cc(OC)c1OC` (configuration not stated), “inactive”; for `Cc1cccc(CC2(O)C(=O)Nc3ccccc32)n1` (configuration not stated), “inactive”.
For `Cn1c(=S)sc2ccc3ccccc3c21` the value was “inactive”; for `COc1ccc(C2=NOC(C(=O)NCc3ccco3)C2)cc1OC` (configuration not stated), 2.59 µM (active); for `O=C(Nc1ccccc1F)c1ccc(Cn2cc(Br)cn2)cc1`, “inactive”.
Take `CSc1ccc(CCNC(=O)c2cnn(-c3ccccc3)c2-n2cccc2)cc1`: the Potency was 18.4 µM (active).
For `COC(=O)c1ccc(NC(=O)c2cc(Cl)ccc2OC)cc1` the value was “inactive”; for `Cn1cccc1-c1nc2ccccc2n1C`, “inactive”; for `COc1cc(NC(=S)NCc2ccco2)c(OC)cc1Cl`, “inactive”.
For `CC(=O)N1CCc2c(sc(NC(=O)CCS(=O)(=O)c3ccccc3)c2C#N)C1` the value was 20.6 µM (active); for `Cc1ccccc1N1CCN(C2CCCN(C(=O)c3ocnc3C)C2)CC1` (configuration not stated), “inactive”; for `CCOc1ccccc1NC(=O)Cn1ncc2ccc([N+](=O)[O-])cc21`, “inactive”.
For `O=C(Nc1ccc(Cl)cc1)Nc1ccc(C(=O)N2CCOCC2)cc1` the value was “inactive”.
As to `O=C(Cc1cccs1)N/N=C/c1ccc(OCc2ccccc2)cc1`, the Potency result is “inactive”.
For `CCCc1nn2c(=O)cc(COC(=O)c3ccc(NC(=O)COc4ccc(F)cc4)cc3)nc2s1` the value was “inactive”; for `COc1ccccc1OCc1nc2ccccc2s1`, “inactive”.
For `Cc1ccc(C)c(NC(CC(=O)c2ccccc2)C(=O)OCC(=O)c2cccs2)c1` (configuration not stated) the value was 18.4 µM (active); for `CC(NC(=O)c1ccco1)c1ccc2c(c1)OCO2` (configuration not stated), “inactive”.
For `CCN(C(=O)COC(=O)Cc1c(F)cccc1Cl)c1c(N)n(Cc2ccccc2)c(=O)[nH]c1=O` the value was “inactive”; for `Fc1ccc(COc2ccc(-c3nnco3)cc2)cc1`, “inactive”.
With `Cc1cc(=O)cc(C)n1-c1ccc(Cl)c(Cl)c1`, the Potency result was “inactive”.
As to `COc1ccc(NC(=O)Cn2c(=O)cc(C)c3c(C)nn(-c4cccc(Cl)c4C)c32)cc1OC`, the Potency entry was “inactive”.
For `COc1ccc(NC(=O)COC(=O)c2n[nH]c3ccccc23)c(OC)c1` the value was “inactive”; for `CCCNC(=S)N1CCC(NC(=O)c2ccc(OC)cc2)CC1`, “inactive”.
For `O=C(Cn1cnc2c(oc3ccccc32)c1=O)Nc1ccc(OC(F)(F)F)cc1` the value was “inactive”; for `CC1CCC2(CC1)NC(=O)N(CC(=O)c1ccc3c(c1)OCO3)C2=O` (configuration not stated), “inactive”; for `Cc1cccc(N2CCN(C(=O)COCc3cc(-c4ccc5c(c4)OCO5)on3)CC2)c1C`, “inactive”.
For `CCc1ccc(NC(=O)CN2C(=O)CSC2=O)cc1` the value was “inactive”; for `CCCc1ccc(C(=O)COC(=O)CN2C(=O)NC3(CCCCC3C)C2=O)cc1` (configuration not stated), “inactive”.
`CCOC(=O)N1CCN(C(=O)CN(c2ccc(C)c(C)c2)S(=O)(=O)c2ccccc2)CC1`: the Potency result was “inactive”.
For `COCC1CCN(C(=O)CCc2nnc(C3(c4ccc(Cl)cc4)CCC3)o2)C1` (configuration not stated) the value was “inactive”.
For `Cc1cc(OCCCCOc2ccc(C#N)cc2)ccc1[N+](=O)[O-]` the value was 13 µM (active); for `Cc1cc2oc(=O)cc(CN(C)Cc3ccccc3)c2cc1Cl`, “inactive”; for `Cc1ccc(NC(=O)CN2CCc3ccccc3C2)cc1`, “inactive”.
For `CCc1ccccc1NC(=O)CCOc1ccccc1` the value was “inactive”; for `CN(Cc1ccccc1)c1ncnc2onc(-c3ccc(F)cc3)c12`, 23.1 µM (active).
As to `COc1cc(CCC(=O)N2CCN(c3ccccc3Cl)CC2)cc(OC)c1OC`, the Potency was 11.6 µM (active).
For `COc1cc(C(F)(F)F)nc2c(Br)c(C(C)(C)C)nn12` the value was “inactive”.
For `O=C(N/N=C/c1ccco1)c1csc2c1CCCC2` the value was “inactive”.
For `O=C(COC(=O)c1ccccc1O)NCc1ccco1` the value was “inactive”; for `CC(C)CN(C(=O)c1cccc(S(=O)(=O)N2CCCCC2)c1)C1CCS(=O)(=O)C1` (configuration not stated), “inactive”; for `O=C(/C=C/[C@H]1O[C@@H](n2ccc(=O)[nH]c2=O)[C@H](O)[C@@H]1O)NCc1ccccn1`, “inactive”.
For `CCOC(=O)c1c(NC(=S)Nc2ccccc2C)sc2c1CCC2`, the Potency result was “inactive”.
For `O=C(Nc1cccc(F)c1)c1cc(-c2ccco2)nc2ccccc12` the value was “inactive”; for `O=C(Nc1cc(S(=O)(=O)N2CCOCC2)ccc1Cl)c1cc(=O)c2ccccc2o1`, 11.6 µM (active); for `Cc1nccn1CCC1CCCCN1C(=O)CCc1nnc(-c2ccsc2)o1` (configuration not stated), “inactive”.
For `COc1ccc(C/C(C)=N/NC(=O)c2ccncc2)cc1` the value was “inactive”; for `O=C(CSc1nnc2c(n1)[nH]c1ccccc12)NC1CCCCC1`, “inactive”; for `COc1cc([N+](=O)[O-])cc([N+](=O)[O-])c1NC(=O)N1CCOCC1`, “inactive”.
For `CCN(CC(=O)Nc1cc(Cl)ccc1C)C(=O)CSCc1ccc(C)cc1` the value was 1.3 µM (active); for `NNC(=O)C1CC(O)CN1S(=O)(=O)c1ccc(Cl)cc1` (configuration not stated), “inactive”.
Turning to `COc1ccc(NC(=O)c2nc(-n3nc(C)cc3C)ccc2Cl)cc1Cl`, the Potency result was “inactive”.
For `COCCN(Cc1cc2cc3c(cc2nc1Cl)OCO3)C(=O)c1cccc(C)c1` the value was 7.31 µM (active); for `Cc1cc(=O)n2nc(N3CCCC(C(=O)NCc4cccc(Cl)c4)C3)sc2n1` (configuration not stated), “inactive”; for `Cc1cc(=O)oc2cc(OC(C)C(=O)NCCc3ccc(S(N)(=O)=O)cc3)ccc12` (configuration not stated), “inactive”.
For `O=C(CN1C(=O)NC2(CCc3ccccc32)C1=O)NC1CCCCC1` (configuration not stated) the value was “inactive”; for `COc1ccc(C(=O)C2CCCN(C(=O)c3cnsn3)C2)c(C)c1` (configuration not stated), “inactive”.
For `C/C(=N\NS(=O)(=O)c1cccc([N+](=O)[O-])c1)c1cc2ccccc2o1` the value was “inactive”; for `CC(=O)Nc1ccc(NC(=O)[C@@H](NC(=O)c2cccc(C)c2)C(C)C)cc1`, “inactive”; for `CN(CCc1ccccc1)C(=O)c1cccc(NC(=O)Cc2cccc(NC(=O)C3CCCN(C(=O)CCc4ccccc4)C3)c2)c1` (configuration not stated), 14.6 µM (active).
For the compound `CN(CC(=O)NCCc1ccccn1)S(=O)(=O)c1ccc(Cl)cc1`, the Potency result was “inactive”.
For `Cc1ccc(C)c(N2CCN(CCCNC(=O)Nc3ccc(Cl)cc3)CC2)c1` the value was 7.31 µM (active); for `NC(=O)CCN1CCN(S(=O)(=O)/C=C/c2ccccc2)CC1`, “inactive”.
In the case of `O=S(=O)(NCCCc1ccccc1)c1ccc(Br)cc1`, the Potency result was “inactive”.
For `C[C@@H]1O[C@@H](OC[C@H]2O[C@@H](Oc3c(-c4ccc(O)cc4)oc4cc(O)cc(O)c4c3=O)[C@H](O)[C@@H](O)[C@@H]2O)[C@H](O)[C@H](O)[C@H]1O` the value was “inactive”; for `CCNC(=O)N1c2ccccc2Sc2ccccc21`, “inactive”; for `COCCNC(=O)COc1ccc(N(C)S(=O)(=O)c2ccc3ccccc3c2)cc1`, “inactive”.
For `COc1ccc(C/C(C)=N/NC(=O)c2cc(C)oc2C)cc1` the value was “inactive”; for `C=CCn1c(SCc2c(C)noc2C)nc2sc3c(c2c1=O)CCC(C)C3` (configuration not stated), 14.6 µM (active); for `CCOC(=O)C(Cc1ccc(N)cc1)N1C(=O)c2ccccc2C1=O` (configuration not stated), “inactive”.
For `Cc1ccc(Cn2c(CNC(=O)Cc3cccc(C)c3)nc3cccnc32)cc1` the value was 13 µM (active); for `COc1ccc(C(=O)CSc2nc(C)cc(C)n2)cc1[N+](=O)[O-]`, “inactive”.
